The structures appear in SMILES notation. Screen size: about 1,500 compounds; about 100 (6.7%) were called active. Inconclusive results (about 7%) are left out. This is one part of a sample in which actives are shown more often than they occur. The call rests on the fitted dose curve; in most records, active means well fitted inhibition curve with a large enough effect; inconclusive means small, poorly fitted or top-dose-only effect, or effect the other way; inactive means flat fitted curve, though single readings scatter.
On the % scale 0 is the no-effect control and ±100 the full control effect; potency means the concentration at half of the fitted maximal effect.

The target in the experiment is Runt-related transcription factor 1 (Homo sapiens) + Core-binding factor subunit beta (Homo sapiens) (UniProt Q01196+Q13951). Kind of experiment: qHTS Assay for Compounds Blocking the Interaction Between CBF-beta and RUNX1 for the Treatment of Acute Myeloid Leukemia: Hit Validation. Further: nearly all actives have a fitted effect of over 60% in size. The following applies: AlphaScreen CBFb-His/RUNX1-biotin binding; series mostly up to 59.8 µM; activity, negative = inhibition: at the top concentration. The source says: NIH Chemical Genomics Center [NCGC]
Chain of Runt-related transcription factor 1 (Homo sapiens) + Core-binding factor subunit beta (Homo sapiens) (Q01196 whole entry, looked up): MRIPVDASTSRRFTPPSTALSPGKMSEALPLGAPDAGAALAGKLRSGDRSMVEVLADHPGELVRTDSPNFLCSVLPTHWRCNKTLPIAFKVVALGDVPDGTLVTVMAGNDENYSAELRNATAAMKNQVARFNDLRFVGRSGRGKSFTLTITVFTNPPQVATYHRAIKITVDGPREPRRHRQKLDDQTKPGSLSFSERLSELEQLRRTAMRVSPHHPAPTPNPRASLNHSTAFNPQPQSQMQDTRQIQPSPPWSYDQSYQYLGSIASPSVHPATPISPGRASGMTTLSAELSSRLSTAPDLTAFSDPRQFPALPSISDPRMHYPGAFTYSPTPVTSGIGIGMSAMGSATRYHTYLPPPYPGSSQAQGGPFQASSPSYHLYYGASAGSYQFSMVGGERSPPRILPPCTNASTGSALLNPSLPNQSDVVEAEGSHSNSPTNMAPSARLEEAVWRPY
Chain of Runt-related transcription factor 1 (Homo sapiens) + Core-binding factor subunit beta (Homo sapiens) (Q13951 whole entry, looked up): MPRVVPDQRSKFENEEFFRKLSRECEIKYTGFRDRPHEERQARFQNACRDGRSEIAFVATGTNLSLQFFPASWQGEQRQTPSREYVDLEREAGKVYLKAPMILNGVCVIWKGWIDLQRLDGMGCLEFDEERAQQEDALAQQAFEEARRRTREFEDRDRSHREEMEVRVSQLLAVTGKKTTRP
NIH Molecular Libraries Probe Production centers Network [MLPCN]
Assay Submitter (PI): Paul Liu
Core Binding Factor (CBF) abnormalities are associated with 20-25% of all acute myeloid leukemias (AML), of which 5-10% are further sub classified as acute myelomonocytic leukemia with eosinophilia, also known as M4Eo in the FAB classification scheme. This subtype of leukemia is usually associated with chromosome 16 inversion (p13:q22). Chromosome 16 inversion results in formation of the fusion oncogene CBFB-MYH11, which encodes the fusion protein CBF-beta-SMMHC.
It has been hypothesized that the interference of CBF-beta and RUNX1 binding could have therapeutic implications for patients with CBF mediated leukemias. We developed a CBF-beta and RUNX1 binding assay in AlphaScreenTM format and optimized it for high throughput screening to search for inhibitors. The goal of this project is to screen MLPCN's compound collection (MLSMR) for identifying the inhibitors of the interaction between CBF-beta and RUNX1 proteins as research probes. If these probes work well in the animal models, the ultimate goal of this project is to development a new drug treatment for this disease.
This assay can not be used to assess how apparent inhibitors interfere with protein binding, and whether inhibitors specifically bind to either protein. Disruption of this protein-protein interaction, through any mechanism, is the intended target activity.
The present data set was run to confirm the activity of hits from the primary screen.
NCGC Assay Protocol Summary:
Step, Parameter, Description
(1) Reagent, 3 uL CBFb-His/RUNX1-biotin mix incubated together for 20 minutes at room temperature (30 nM each)
(2) Compound or control, 23 nL compound stock solution
(3) Incubation, 15 minutes at Room temperature
(4) Reagent, 1 uL 50 ng each of beads (Nickel beads and streptavidin beads)
(5) Incubation, 90 minutes at Room temperature
(6) Detection, Excitation=365 nm Emission=440 nm, Envision reader in AlphaScreenTM mode
Keywords: MLSMR, MLPCN, NIH Roadmap, qHTS, NCGC, Core binding factor, CBF, CBF-beta, Acute myeloid leukemia
In general terms: qHTS replaces the single test concentration by a dilution series.
On to `N#Cc1c(-c2ccccc2Cl)c2c([nH]c1=O)-c1ccccc1OC2`, for which the “activity, negative = inhibition” value was 4.48% (inactive). On the same count and under the same terms, with `C=CCn1c(=O)c2ccccc2n2nnc(C(=O)OCC)c12` the figure was 1.03% (inactive); with `Cc1cc2nc(-c3ccccc3)cc(=O)n2[nH]1`, -8.72% (inactive); with `CCOC(=O)N1CCN(CC(=O)Nc2sc(CC)cc2C(=O)c2ccc(OC)cc2)CC1`, -13.8% (inactive).

Consider `CCOC(=O)/C(C#N)=C/Nc1ccsc1C(C)=O`, for which the “activity, negative = inhibition” value is 0.205% (inactive). With `Cc1ccc(N2CC(c3nc4ccccc4n3C)CC2=O)cc1` (stereo unspecified), the “activity, negative = inhibition” value is 0.961% (inactive).

As for `CCOC(=O)/C(C#N)=C/Nc1ccccc1OC(F)(F)F`, the “activity, negative = inhibition” value is -2.36% (inactive). Turning to `CN(C)C(=O)CSc1nnc(NC(=O)CCc2ccccc2)s1`, the “activity, negative = inhibition” value was 5.1% (inactive). The same measure, in the same setting: with `N#Cc1cnn(-c2ccccc2)c1NC(=O)CN1CCOCC1` the figure was 0.441% (inactive); with `Cc1nnn(C23C[C@@H]4C[C@@H](CC(C(=O)N5CCN(c6ccccc6)CC5)(C4)C2)C3)n1`, -5.35% (inactive). Take `CNC(=O)Nc1cc(NC(=O)NC)cc(C(F)(F)F)c1`: the “activity, negative = inhibition” value is -3.15% (inactive).

For the compound `O=C(CN1CCN(C(c2ccccc2)c2ccccc2)CC1)N1N=CCC1c1ccccc1` (stereo unspecified), the “activity, negative = inhibition” value was -5.94% (inactive). Take `O=C(NC(=S)NNC(=O)c1cnccn1)c1ccc(F)cc1`: the Potency was 2000 nM (active). Take `Cc1ccccc1-c1noc(-c2ccccc2C(=O)NCC2CCCO2)n1` (stereo unspecified): the “activity, negative = inhibition” value was -6.51% (inactive). Turning to `O=C(O)C1=CC(=C(c2ccc(O)c(C(=O)O)c2)c2ccc(O)c(C(=O)O)c2)C=CC1=O`, the Potency was 1780 nM (active). For the compound `COc1ccc2c(C)cc(C)nc2n1`, the “activity, negative = inhibition” value was 6.91% (inactive). As to `Cc1onc(-c2c(F)cccc2Cl)c1C(=O)N=C(N)N1CC(C)OC(C)C1` (stereo unspecified), the “activity, negative = inhibition” value is -0.719% (inactive).

Consider `C=CCn1c(SCc2ccccc2Cl)nnc1-c1sc2nc(C)cc(C)c2c1N`, for which the “activity, negative = inhibition” value is 10.9% (inactive).

On to `Cc1c(C(=O)/C=C/N(C)C)nnn1-c1ccc(Cl)c(Cl)c1`, for which the “activity, negative = inhibition” value is 4.52% (inactive).

Take `COc1ccccc1NC(=O)OCC#CCOC(=O)Nc1ccccc1OC`: the “activity, negative = inhibition” value was 9.79% (inactive). In the case of `Cc1onc(-c2c(Cl)cccc2Cl)c1NC(=O)NC1CCSC1` (stereo unspecified), the “activity, negative = inhibition” value was -3.96% (inactive). Regarding `CCN(CCS(=O)(=O)c1ccc(Cl)cc1)C(=O)Nc1ccccc1`, the “activity, negative = inhibition” value is -4.65% (inactive). On to `CCOC(=O)N1CCC(NS(=O)(=O)c2ccccc2)CC1`, for which the “activity, negative = inhibition” value is -16.1% (inactive). Take `c1ccc(-c2ccc(-c3ccccn3)s2)nc1`: the “activity, negative = inhibition” value was 3.74% (inactive). As for `O=C(O)c1ccccc1C1Nc2ccccc2C(=O)N1CCCN1CCOCC1` (stereo unspecified), the “activity, negative = inhibition” value is -13.6% (inactive). With `COc1ccc(N/C=C2\C(=O)c3c(sc(C)c3C)N(C)S2(=O)=O)cc1`, the “activity, negative = inhibition” value is 1.6% (inactive).

Regarding `CC(C)NC(=O)Nc1cccc(Cl)c1`, the “activity, negative = inhibition” value is 1.29% (inactive). As to `COC(=O)Cc1[nH]c(=O)[nH]c1C(=O)OC`, the “activity, negative = inhibition” value was -2.87% (inactive). The same measure, in the same setting: with `Cc1cc(C)n2nc(N)c(N=Nc3ccccc3)c2n1` the figure was -9.08% (inactive); with `CCOC(=O)N1CCc2c(sc3nc[nH]c(=O)c23)C1`, -4.17% (inactive).

With `COC(=O)CC1=C(C(=O)OC)[C@@H](c2ccccc2[N+](=O)[O-])C(C#N)=C(N)O1`, the “activity, negative = inhibition” value is 3.04% (inactive).

On to `COC(=O)c1cc(NS(=O)(=O)c2ccc(F)cc2)ccc1N1CCOCC1`, for which the “activity, negative = inhibition” value was 0.969% (inactive). On to `COCc1cc(O)c(O)c(O)c1-c1c(COC)cc(O)c(O)c1O`, for which the Potency was 631 nM (active). The same measure, in the same setting: then `O=C(NC(=S)NNC(=O)c1ccccc1O)c1ccco1`, with 1260 nM (active). With `CN=c1scc(-c2ccccc2F)n1/N=C/c1ccc(O)c(O)c1O`, the Potency is 6870 nM (active). Regarding `Nc1nc(-c2ccccc2)c(N=Nc2ccccc2Cl)s1`, the Potency was 4340 nM (active).

`Nc1nc(-c2ccccc2)c(N=Nc2ccc(Cl)cc2)s1`: the Potency is 13700 nM (active). Take `Cc1[nH]ncc1-c1ccccc1Cl`: the “activity, negative = inhibition” value is 2.43% (inactive).

In the case of `CC1=NN(c2ccccc2)C(=O)/C1=C/C=C/c1ccc(N(C)C)cc1`, the Potency was 1120 nM (active). On to `CC(=O)Nc1ccc(S(=O)(=O)Nc2cc(-c3ccccc3)nn2C)cc1`, for which the “activity, negative = inhibition” value is 0.969% (inactive).

As for `Fc1ccccc1/C=N/n1c(-c2cccnc2)n[nH]c1=S`, the “activity, negative = inhibition” value is -0.276% (inactive). `CCCc1nc2sc3ccccc3c(=O)c2c(=O)n1Cc1ccc(OC)cc1`: the “activity, negative = inhibition” value is 4.52% (inactive).

In the case of `CN(CC(O)CN1CCOCC1)S(=O)(=O)O` (stereo unspecified), the “activity, negative = inhibition” value was 3.07% (inactive). Turning to `Cc1ccccc1Nc1ncc(C#N)c(N)n1`, the “activity, negative = inhibition” value is -0.858% (inactive). On the same count and under the same terms, with `Cn1nc(-c2ccccc2)cc1NC(=O)CCCC(=O)O` the figure was -2.32% (inactive); with `Cn1c(-c2ccc3ccccc3n2)[n+](C)c2ccccc21`, -16.8% (inactive); with `CC(C)(C)c1ccc(NC(=O)c2ccsc2)cc1`, 6.68% (inactive). Regarding `NC(=O)c1cccnc1Oc1ccc(Cl)cc1`, the “activity, negative = inhibition” value is -13% (inactive).

Take `O=C1CCCN1CCCNC(=S)Nc1ccccc1`: the “activity, negative = inhibition” value is -7.84% (inactive). For the compound `Nc1nc(-c2ccccc2)c(N=Nc2cccc3ccccc23)s1`, the Potency was 1940 nM (active). Consider `COc1ccc2[nH]c(=O)c(CN(C(=O)c3cccnc3)c3ccc(C)cc3C)cc2c1`, for which the “activity, negative = inhibition” value is -3.33% (inactive).

For the compound `CC(=O)Oc1cc2cccc(OC(C)=O)c(=O)c2c(OC(C)=O)c1OC(C)=O`, the Potency was 1120 nM (active). With `Cn1c(=O)c2cc3ccccc3nc2n(C)c1=O`, the “activity, negative = inhibition” value is 0.436% (inactive). Turning to `COc1ccc(Oc2ccc(-c3ccn[nH]3)cc2)cc1`, the “activity, negative = inhibition” value was -8.28% (inactive).

`O=[N+]([O-])c1cc2c(cc1/C=N/n1c(-c3ccccn3)n[nH]c1=S)OCO2`: the Potency is 10000 nM (active). In the case of `O=c1oc2c(O)c(O)cc3c(=O)oc4c(O)c(O)cc1c4c23`, the Potency is 158 nM (active).

The values are drawn from PubChem BioAssay AID504374 (National Center for Advancing Translational Sciences (NCATS), 2011).
